{"source": "PubChem BioAssay (NCI)", "note": "“And” between values parts separate entries of the source, which are not always exact repeats. Equal values may be shown once. Compounds without any hit were thinned out: in the full panel of roughly 83,000, 20% have a hit.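 Cell lines were cultured in 96-well plates, exposed to a single compound concentration, and assessed for percent growth 48 hours later.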 Values without a mark were called inactive. The source made the active and inactive calls."}
{"tested_on": "SW-620 colon", "assay": "NCI-60 one-dose screen, 48 h (100 = growth as untreated, 0 = no growth, -100 = all killed)", "details": "1 µM", "method": "(§1) Growth inhibition of the SW-620 human tumor cell line is measured as a screen for anti-cancer activity. Cells are grown in 96 well plates and exposed to the test compound for 48 hours. Compounds are tested at a single concentration, which is 10^-5 M for most compounds. The reported endpoint is percent growth (GI% or GIPRCNT), where numbers from 0 - 100% represent growth inhibition, and numbers from -100% - 0 represent cell death. For example, a value of 40 represents 60% growth inhibition. A value of 0 means no net growth occurred over the course of the experiment. A value of -40 indicates 40% of cells at the beginning of the experiment died by the end of the experiment. A value of -100 means all cells are dead at the end of the experiment.\n(§2) NCI-60 Human Tumor Cell Lines Screen was performed using the standard one-dose NCI protocol, which is described in more detail at https://dtp.cancer.gov/discovery_development/nci-60/default.htm.\n(§3) Compounds with GIPRCNT values below 10 were considered active. Activity score was based on GIPRCNT using the following formula: […]\n(§4) Score is 0 for GIPRCNT values of 100 or above, 50 for GIPRCNT values of 0, and 100 for GIPRCNT values of -100.", "units": {"growth": "%"}}
{"smiles": "CC/C(=C(/c1ccc(O)cc1)c1ccc(OCCN(C)C(=O)COCCOCCNC(=O)Cc2ccc3c(c2)CN([C@@H]2CCC(=O)NC2=O)C3=O)cc1)c1ccccc1", "growth": 84.2}
{"tested_on": "SW-620 colon", "assay": "NCI-60 one-dose screen, 48 h (100 = growth as untreated, 0 = no growth, -100 = all killed)", "details": "10 µM", "method": "as §1, §2, §3, §4", "units": {"growth": "%"}}
{"smiles": "CC/C(=C(/c1ccc(O)cc1)c1ccc(OCCN(C)C(=O)COCCOCCNC(=O)Cc2ccc3c(c2)CN([C@@H]2CCC(=O)NC2=O)C3=O)cc1)c1ccccc1", "growth": 29.6}
{"tested_on": "SW-620 colon", "assay": "NCI-60 one-dose screen, 48 h (100 = growth as untreated, 0 = no growth, -100 = all killed)", "details": "10 µM unless noted", "method": "as §1, §2, §3, §4"}
{"smiles": "O=C(CSc1nnc(-c2ccc(-c3nc4ccccc4[nH]3)cc2)o1)Nc1ccc(Cl)cc1", "growth": "-50.5% (active)"}
{"smiles": "CC(C)C[C@H](NC(=O)CNC(=O)C[C@H]1O[C@@H]2OC3(C)CC[C@H]4[C@H](C)CC[C@@H]([C@H]1C)[C@@]24O3)B(O)O", "growth": "-0.307% (active)"}
{"smiles": "COc1ccc(N=Nc2c(N)nn3c(N)c(C#N)c(-c4ccc(C)cc4)nc23)cc1", "growth": "67.2%"}
{"smiles": "O=CNc1cccc(-n2cnc3cc(-c4ccc(O)cc4)ccc32)c1", "growth": "46.3%"}
{"smiles": "N#Cc1c(NC(=O)N2CCOCC2)n(-c2ccc(OC(F)(F)F)cc2)c2cc(F)ccc12", "growth": "110%"}
{"smiles": "O=C1Nc2cc(-c3ccc(NS(=O)(=O)c4ccc(-c5ccccc5)cc4)cc3)ccc2/C1=C/c1ccc[nH]1", "growth": "8.95% (active)"}
{"smiles": "N#Cc1ccc(C(=O)CSc2nc3c(c(Nc4ccc(S(N)(=O)=O)cc4)n2)CCC3)cc1", "growth": "47.8%"}
{"smiles": "O=C1C=CC(=CC=C2N(Cc3ccc4ccccc4c3)c3ccccc3N2Cc2ccc3ccccc3c2)C=C1", "growth": "29.1% and 19.4%"}
{"smiles": "CN(C)c1nc(NCCNS(=O)(=O)c2ccc(C3=Nc4c(N)nc(N)nc4NC(c4ccc(C(F)(F)F)cc4)C3)cc2)nc(N2CCOCC2)n1", "note": "(stereo not given)", "growth": "54.7%"}
{"smiles": "C=CCSc1nnc(-c2ccc(-c3nc4ccccc4[nH]3)cc2)o1", "growth": "101%"}
{"smiles": "Cn1cc(-c2cc(N)n3nc(-c4c[nH]c5ccccc45)cc3n2)c2cc(Br)ccc21", "growth": "-84.3% (active)"}
{"smiles": "O=C(O)CC1S/C(=N/N=C/c2nc3ccccc3s2)NC1=O", "note": "(stereo not given)", "growth": "104%"}
{"smiles": "CC1=C(C(=O)OCc2ccccc2)C(c2cccc3ccccc23)n2c(nc3ccccc32)N1", "note": "(stereo not given)", "growth": "23.7%"}
{"smiles": "O=C(CSc1nnc(-c2ccc(-c3nc4ccc(Cl)cc4[nH]3)cc2)o1)Nc1ccc(Cl)cc1", "growth": "4.33% (active)"}
{"smiles": "Cc1cc(C2(c3cc(C)c(OCC(O)CNc4c(C)n(C)n(-c5ccccc5)c4=O)cc3C(C)C)OC(=O)c3ccccc32)c(C(C)C)cc1OCC(O)CNc1c(C)n(C)n(-c2ccccc2)c1=O", "note": "(stereo not given)", "growth": "18.4%"}
{"smiles": "CN(C)c1nc(NCCNS(=O)(=O)c2ccc(C(=O)/C=C/c3ccc(F)cc3)cc2)nc(N2CCOCC2)n1", "growth": "-48.6% (active)"}
{"smiles": "COc1cc(/C=C/C(=O)c2cnn(-c3cc(=O)[nH]c4ccc(Cl)cc34)c2C)cc(OC)c1OC", "growth": "-45.8% (active)"}
{"smiles": "C=CCn1c(O)c(N=Nc2nc(-c3cc4ccccc4oc3=O)cs2)c2ccccc21", "growth": "101%"}
{"smiles": "COc1ccc(N=Nc2c(N)nn3c(-c4cc5cc(Br)ccc5oc4=O)ccnc23)cc1", "growth": "56.1%"}
{"smiles": "CC(=O)c1c2c(c3ccc4c5ccccc5ccc4n13)C(=O)c1ccccc1C2=O", "growth": "107%"}
{"smiles": "O=C(COc1ccc(/C=C2/C(=O)Nc3ccc(Cl)cc32)cc1)Nc1ccc(Br)cc1", "growth": "2.56% (active)"}
{"smiles": "COc1ccc2nc(NC(=O)c3ccc(N(C)C)cc3)sc2c1", "growth": "91.8%"}
{"smiles": "c1n[nH]cc1-c1nc2ccc3[nH]ncc3c2c2c1CC1(CCOCC1)CC2", "growth": "17.9%"}
{"smiles": "O=C(CSc1nc2sc3c(c2c(=O)n1-c1ccc(Cl)cc1)CCCC3)NNC(=O)c1ccc(Br)cc1", "growth": "76.1%"}
{"smiles": "COc1cc(/C=C/C(=O)c2ccc(S(=O)(=O)NCCNc3nc(N(C)C)nc(N4CCOCC4)n3)cc2)cc(OC)c1OC", "growth": "-100% (active)"}
{"smiles": "N#Cc1cc(-c2ccnc(Nc3ccc(N4CCN(C5COC5)CC4)cc3)n2)ccc1N1CCCC1", "growth": "72.7%"}
{"smiles": "N#Cc1ccc(C(=O)NNC(=O)CSc2nc3sc4c(c3c(=O)n2-c2ccc(Cl)cc2)CCCC4)cc1", "growth": "60.3%"}
{"smiles": "COc1ccc(C(=O)C[n+]2cccc3c4ccccc4ccc32)cc1", "growth": "36.4%"}
{"smiles": "Cc1cccc(C)c1Nc1nnc(-c2c[nH]c3ccccc23)o1", "growth": "99.5%"}
{"smiles": "Nc1ccc(-c2ccc3ncnc(N4CCc5cc(F)c(Cl)cc54)c3c2)cn1", "growth": "55.8%"}
{"smiles": "CN1CCc2c(sc3ncnc(N/N=C/c4cccc(Cl)c4Cl)c23)C1", "growth": "-36.9% (active)"}
{"smiles": "C#CCN(C)CCCOc1ccc(N(CC)C(=O)c2cc(C(C)C)c(O)cc2O)cc1Cl", "growth": "6.65% (active)"}
{"smiles": "CC1=NN(C2=NC(=O)C(CC(=O)Nc3ccccc3C(F)(F)F)S2)C(c2ccc(N(C)C)cc2)C1", "note": "(stereo not given)", "growth": "60.5%"}
{"smiles": "Cc1nc2sccn2c1-c1nnc(SCc2ccccc2)o1", "growth": "105%"}
{"smiles": "CC(=O)C[n+]1cccc2c3ccccc3ccc21", "growth": "92.3%"}
{"smiles": "CS(=O)(=O)Nc1cccc(-n2c(COc3ccc(OC(F)(F)F)cc3)nc3ccccc32)c1", "growth": "97.3% and 108%"}
{"smiles": "Cc1[nH]nc2ccc3nc(-c4cn[nH]c4C(F)(F)F)c4c(c3c12)CCCC4", "growth": "-31.1% (active)"}
{"smiles": "O=C(N/N=C/c1ccc(B(O)O)s1)c1[nH]c2ccc(Br)cc2c1-c1ccccc1", "growth": "-74% (active)"}
